In PubChem BioAssay (NCATS):
Results filed as inconclusive are left out. Calls of active or inactive are those of the source. Calls follow the shape of the dose curve; as a rule, active = well fitted curve in the direction sought with a large enough effect; inconclusive = small, poorly fitted or top-dose-only effect, or another doubt; inactive = no such curve, though single readings can be large; an effect the other way counts as inactive or inconclusive.

Experiments:
[1] = system: Zika virus NS2B-NS3 protease (linked construct); assay: Primary screen NINDS Rhodamine qHTS for Zika virus inhibitors (AID 1347160); also: nearly all actives have a fitted effect of over 55% in size; as to activity change, negative = inhibition: % is scaled to controls: 0 for no effect and ±100 for the full control effect
How it was run: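 Percent inhibition, normalized to uninhibited and enzyme-free controls, is fitted to a 4-parameter Hill equation. Fluorescence change comes from a 15-min cleavage of 1.5 microM bis-peptide Rhodamine110 substrate by 25 nM linked NS2B-NS3 at room temperature.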

[2] = biological target: Calcium and integrin-binding protein 1 (Homo sapiens) (UniProt Q99828); assay: Primary qHTS for Identification of Calcium Integrin Binding Protein 1 (CIB1) Competitor (AID 1508620);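 also: GST tagged CIB1 binding a fluorescein labelled alphaIIb integrin peptide tracer; top concentration of the series differs between compounds; % is scaled to controls: 0 for no effect and ±100 for the full control effect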
How it was run: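 Fluorescence polarization competition: CIB1-GST (1 uM final) preincubated with compound 15 min at room temperature, then FITC-labeled alphaIIb peptide (100 nM final) added for another 15 min. Polarization read at Ex 480/Em 540.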

[3] = biological target: Glutathione peroxidase 1 (Homo sapiens) (UniProt P07203); assay: Primary qHTS Assay for Inhibitors of Recombinant Selenoprotein Glutathione Peroxidase 1 (GPX1) (AID 1845191); also: nearly all actives have a fitted effect of over 65% in size; as to activity, negative = inhibition: % is scaled to controls: 0 for no effect and ±100 for the full control effect
How it was run: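 Recombinant GPX1 (10 nM final) was preincubated with compound for 30 min at room temperature, then reacted with 1 mM GSH, 0.5 mM CHP, 0.5 mM NADPH and 100 nM glutathione reductase; NADPH fluorescence (340/450 nm) was read at 0 and 15 min.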

[4] = biological target: Phospholipid hydroperoxide glutathione peroxidase GPX4 (Homo sapiens) (UniProt P36969); assay: Primary qHTS Assay for Inhibitors of Recombinant Selenoprotein Glutathione Peroxidase 4 (GPX4) (AID 1845192); also: nearly all actives have a fitted effect of over 65% in size; as to activity change, negative = inhibition: % is scaled to controls: 0 for no effect and ±100 for the full control effect
How it was run: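 GR-coupled readout: 100 nM GR, 1 mM GSH, 0.5 mM NADPH; NADPH fluorescence (ex 340/em 450 nm) read at t=0 and after 15 min RT. GPX4 200 nM, preincubated 30 min with compound; substrate 0.5 mM CHP.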

[5] = biological target: Luciferin 4-monooxygenase (Photinus pyralis) (UniProt P08659); assay: Primary firefly luciferase (FLuc) qHTS assay for identification of artifact compounds. (AID 1845220); settings: outcome: dose series up to 54.1 µM unless noted; also: nearly all actives have a fitted effect of over 60% in size;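 as to activity change, negative = inhibition: plate controls were DMSO vehicle for no effect and no enzyme for full effect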
How it was run: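 qHTS, 15 min compound preincubation with substrate (10 uM luciferin, 10 uM ATP) at RT, then 10 nM FLuc; 5 min; luminescence; % inhibition vs no-enzyme/DMSO controls, 4-parameter Hill fit.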

[6] = Primary fluorescence-based thiol-reactive (MSTI) qHTS assay for identification of artifact compounds. (AID 1845221);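 also: thiol-reactive compounds lower the probe fluorescence signal; nearly all actives have a fitted effect of over 65% in size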
How it was run: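 Compounds were incubated 1 h at room temperature in the dark with the MSTI probe (4 uM) in PBS pH 7.4, 2% DMSO. Signals were normalized between Acetyl-MSTI and MSTI.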

[7] = system: Nanoluciferase (engineered Oplophorus gracilirostris luciferase); assay: Primary Nanoluciferase (NLuc) qHTS assay for identification of artifact compounds. (AID 1845222);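 also: 0% = DMSO and -100% = no enzyme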
How it was run: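 Luminescence read-out of secreted NLuc in S16 cell conditioned medium (1:55); compounds tested with 15 min RT preincubation, then Nano-Glo substrate 1:100, 5 min. % inhibition vs no-enzyme and DMSO controls, 4-parameter Hill fit.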

[8] = Primary redox qHTS assay for identification of artifact compounds. (AID 1845223);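 also: 0% = DMSO and 100% = reference compound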
How it was run: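 Amplex Red (25 uM) and HRP (250 mU/mL) in HBSS, with compounds for 15 min, then 250 uM DTT for 30 min, room temperature, dark. Fluorescence 525/598 nm read; normalized to DMSO and 10 uM DA3003; Hill fit.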

HaCat = assay: Cytotoxic Profiling of Annotated Libraries Using Quantitative High-Throughput Screening (AID 1296008); settings: Five cell lines viability, CellTiter-Glo ATP luminescence, 48-72 h; max response: active compounds read low; also: nearly all actives have a fitted effect of over 60% in size; also: potency is read from the fitted curve at half-maximal effect
How it was run: (§1)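 Compounds were pin-transferred onto cells and incubated 48 or 72 hr at 37 degree Celsius, 95% humidity. CellTiter-Glo was added, plates sat 10 min at room temperature, then ATP-coupled luminescence was imaged as the viability read-out.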

NIH3T3 = assay: as above; settings: Five cell lines viability, CellTiter-Glo ATP luminescence, 48-72 h; max response: active compounds read low
How it was run: as §1

CAOV3 = assay: Primary qHTS to identify gynecologic anti-cancer compounds using libraries of approved drugs and bioactive compounds (AID 1345084); settings: Gynecologic cancer cell panel viability, ATPlite luminescence, 48 h; series mostly up to 57.5 µM; also: nearly all actives have a fitted effect of over 55% in size; also: potency is read from the fitted curve at half-maximal effect
How it was run: (§2)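 Luminescence from the ATPlite ATP-monitoring reagent indicates viable cell number; lower signal means cytotoxicity. Cells received compound 16 h after seeding and were exposed for 48 h across five concentrations.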

CASKI = assay: as above; settings: Gynecologic cancer cell panel viability, ATPlite luminescence, 48 h; series mostly up to 57.5 µM
How it was run: as §2

Es-2 = assay: as above; settings: Gynecologic cancer cell panel viability, ATPlite luminescence, 48 h; series mostly up to 57.5 µM
How it was run: as §2

Hek293T = assay: as above; settings: Gynecologic cancer cell panel viability, ATPlite luminescence, 48 h, control line for the selectivity index; series mostly up to 57.5 µM
How it was run: as §2

JEG-3 = assay: as above; settings: Gynecologic cancer cell panel viability, ATPlite luminescence, 48 h; series mostly up to 57.5 µM
How it was run: as §2

OV90 = assay: as above; settings: Gynecologic cancer cell panel viability, ATPlite luminescence, 48 h; series mostly up to 57.5 µM
How it was run: as §2

Tov112D = assay: as above; settings: Gynecologic cancer cell panel viability, ATPlite luminescence, 48 h; series mostly up to 57.5 µM
How it was run: as §2

C33A = assay: as above; settings: Gynecologic cancer cell panel viability, ATPlite luminescence, 48 h; series mostly up to 57.5 µM
How it was run: as §2

PA-1 = assay: as above; settings: Gynecologic cancer cell panel viability, ATPlite luminescence, 48 h; series mostly up to 57.5 µM
How it was run: as §2

Tov-21-G = assay: as above; settings: Gynecologic cancer cell panel viability, ATPlite luminescence, 48 h; series mostly up to 57.5 µM
How it was run: as §2

Glutathione peroxidase 1 (Homo sapiens), sequence (P07203 whole entry, looked up): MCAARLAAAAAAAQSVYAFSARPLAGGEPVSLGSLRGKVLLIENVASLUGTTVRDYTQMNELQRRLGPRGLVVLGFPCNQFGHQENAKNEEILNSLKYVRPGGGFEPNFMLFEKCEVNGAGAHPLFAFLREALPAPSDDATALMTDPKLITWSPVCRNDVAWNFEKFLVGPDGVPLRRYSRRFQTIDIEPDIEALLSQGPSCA
Calcium and integrin-binding protein 1 (Homo sapiens), sequence (Q99828 whole entry, looked up): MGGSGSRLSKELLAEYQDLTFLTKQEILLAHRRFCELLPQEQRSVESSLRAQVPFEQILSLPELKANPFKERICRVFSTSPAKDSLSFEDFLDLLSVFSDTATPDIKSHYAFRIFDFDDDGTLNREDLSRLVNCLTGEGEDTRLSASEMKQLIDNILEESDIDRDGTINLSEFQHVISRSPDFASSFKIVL
Phospholipid hydroperoxide glutathione peroxidase GPX4 (Homo sapiens), sequence (P36969 whole entry, looked up): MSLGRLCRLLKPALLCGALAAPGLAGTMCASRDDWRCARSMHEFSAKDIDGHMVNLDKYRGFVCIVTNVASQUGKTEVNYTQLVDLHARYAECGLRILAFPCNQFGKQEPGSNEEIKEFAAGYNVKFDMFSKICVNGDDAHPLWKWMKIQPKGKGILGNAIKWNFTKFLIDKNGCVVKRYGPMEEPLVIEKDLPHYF

CC(=O)OC[C@]12C[C@H](OC(C)=O)C(C)=C[C@H]1O[C@@H]1[C@H](O)[C@@H](O)[C@@]2(C)[C@]12CO2
active: Potency (HaCat) 1.28 µM | Potency (NIH3T3) 1.01 µM | Potency (CAOV3) 1 µM | Potency (CASKI) 1.41 µM | Potency (Es-2) 1.26 µM | Potency (Hek293T) 0.398 µM | Potency (JEG-3) 5.62 µM | Potency (OV90) 3.16 µM | Potency (Tov112D) 2.24 µM
inactive: Potency [1] | Potency [2] | Potency [3] | Potency [4] | outcome [5] | Potency [6] | Potency [7] | Potency [8]

COc1ccc(C23CCC(=O)C=C2N(C)CC3)cc1OC (configuration not stated)
inactive: Potency [1] | Potency [3] | Potency [4] | outcome [5] | Potency [6] | Potency [7] | Potency [8] | max response (NIH3T3) -27.9% | Potency (C33A) | Potency (CAOV3) | Potency (Es-2) | Potency (Hek293T) | Potency (OV90) | Potency (PA-1) | Potency (Tov-21-G) | Potency (Tov112D)

CCC1(O)CCC2C3CCC4=CC(=O)CCC4C3CCC21CC (configuration not stated)
inactive: Potency [1] | Potency [2] | Potency [3] | outcome [5] | Potency [6] | Potency [8] | outcome (HaCat) | max response (NIH3T3) 1.71% | Potency (C33A) | Potency (CAOV3) | Potency (CASKI) | Potency (Es-2) | Potency (Hek293T) | Potency (JEG-3) | Potency (OV90) | Potency (PA-1) | Potency (Tov-21-G) | Potency (Tov112D)

Cc1sc2c(c1C)C(c1ccc(Cl)cc1)=NC(CC(=O)OC(C)(C)C)c1nnc(C)n1-2 (configuration not stated)
inactive: Potency [2] | Potency [4] | outcome [5] | Potency [6] | Potency [7] | Potency [8] | Potency (C33A) | Potency (Hek293T) | Potency (JEG-3) | Potency (OV90)
active: Potency (PA-1) 2 µM

CN(CC[C@H](N)CC(=O)N[C@H]1C=C[C@@H](n2ccc(N)nc2=O)O[C@@H]1C(=O)O)C(=N)N
inactive: activity change, negative = inhibition [1] 10.8% [at 10.7 µM] | Potency [2] | activity, negative = inhibition [3] -3.97% [at 9.52 µM] | outcome [4] inactive [at 9.73 µM] | outcome [5] inactive [at 11.6 µM] | activity change, negative = thiol reactive [6] -6.62% [at 11.5 µM] | activity, negative = inhibition [7] 0% [at 11.6 µM] | redox activity (% of DA3003) [8] -9.15% [at 11.5 µM] | outcome (HaCat) | activity change, negative = cytotoxicity (C33A) 6.23% [at 11.6 µM] | activity change, negative = cytotoxicity (CAOV3) 8.99% [at 11.6 µM] | activity change, negative = cytotoxicity (CASKI) 4.22% [at 11.6 µM] | activity change, negative = cytotoxicity (Es-2) -2.42% [at 11.6 µM] | activity change, negative = cytotoxicity (Hek293T) 1.23% [at 11.6 µM] | activity change, negative = cytotoxicity (JEG-3) 12.8% [at 11.6 µM] | activity change, negative = cytotoxicity (OV90) -7.37% [at 11.6 µM] | activity change, negative = cytotoxicity (PA-1) 5.22% [at 11.6 µM] | activity change, negative = cytotoxicity (Tov-21-G) 2.99% [at 11.6 µM] | activity change, negative = cytotoxicity (Tov112D) 1.2% [at 11.6 µM]

NNC(=O)c1nn(Cc2ccc(Cl)cc2Cl)c2ccccc12
inactive: Potency [1] | Potency [2] | Potency [3] | Potency [4] | outcome [5] | Potency [6] | Potency [7] | Potency [8] | max response (HaCat) 3.64% | max response (NIH3T3) -5.07% | Potency (C33A) | Potency (CASKI) | Potency (Es-2) | Potency (Hek293T) | Potency (JEG-3) | Potency (OV90) | Potency (Tov112D)

C[C@]12CC[C@H](O[C@@H]3O[C@H](CO)[C@@H](O)[C@H](O)[C@H]3O)CC1CC[C@@H]1C2CC[C@]2(C)[C@@H](C3=CC(=O)OC3)CC[C@]12O (some centres not stated)
active: Potency (C33A) 5.62 µM | Potency (Es-2) 10 µM | Potency (Hek293T) 7.94 µM | Potency (PA-1) 7.94 µM | Potency (Tov-21-G) 5.01 µM | Potency (Tov112D) 3.16 µM
inactive: Potency [1] | Potency [2] | Potency [3] | Potency [4] | outcome [5] inactive [at 25.7 µM] | Potency [6] | Potency [7] | Potency [8] | outcome (NIH3T3) | Potency (OV90)

CCCCCn1cc(C(=O)C2C(C)(C)C2(C)C)c2ccccc21
inactive: Potency [1] | Potency [2] | Potency [3] | Potency [4] | outcome [5] | Potency [6] | Potency [7] | Potency [8] | outcome (HaCat) | max response (NIH3T3) -0.489% | Potency (C33A) | Potency (CAOV3) | Potency (CASKI) | Potency (Es-2) | Potency (Hek293T) | Potency (JEG-3) | Potency (OV90) | Potency (PA-1) | Potency (Tov-21-G) | Potency (Tov112D)

CCOC(=O)C1(CCc2ccccc2)CCN(Cc2ccc(NC(C)=O)cc2)CC1
inactive: Potency [1] | Potency [3] | Potency [4] | outcome [5] | Potency [6] | Potency [7] | Potency [8] | max response (HaCat) 1.98% | max response (NIH3T3) -0.351% | Potency (C33A) | Potency (CAOV3) | Potency (CASKI) | Potency (Es-2) | Potency (Hek293T) | Potency (JEG-3) | Potency (OV90) | Potency (PA-1) | Potency (Tov-21-G) | Potency (Tov112D)

C[C@H]1CN(Cc2ccc(CC(=O)N3CCC(Nc4cccc(F)c4)CC3)cc2)CCN1
active: Potency (NIH3T3) 20.6 µM
inactive: Potency [1] | Potency [2] | Potency [3] | Potency [4] | outcome [5] | Potency [6] | Potency [7] | Potency [8] | Potency (C33A) | Potency (CAOV3) | Potency (CASKI) | Potency (Es-2) | Potency (Hek293T) | Potency (JEG-3) | Potency (OV90) | Potency (PA-1) | Potency (Tov-21-G) | Potency (Tov112D)

C/C(=C\c1csc(C)n1)[C@@H]1C[C@@H]2O[C@@H]2CCC[C@H](C)[C@H](O)[C@@H](C)C(=O)C(C)(C)[C@@H](O)CC(=O)O1
inactive: Potency [1] | Potency [2] | Potency [3] | Potency [4] | outcome [5] | Potency [6] | Potency [7] | Potency (JEG-3) | Potency (OV90)

CC[C@H]1/C=C\C=C/C[C@@H](C)[C@H](O)[C@@](C)(O)C(=O)[C@@H](C)[C@H](O)[C@@H](C)C(=O)[C@@H](C)[C@H](O)[C@@H](C)/C=C\C(=O)O[C@@H]2[C@H](C)[C@H](CC1)O[C@]1(CC[C@H](C)[C@H](C[C@@H](C)O)O1)[C@H]2C
inactive: Potency [1] | Potency [2] | Potency [3] | Potency [4] | Potency [6] | Potency [7] | Potency [8] | Potency (CASKI) | Potency (OV90) | Potency (PA-1) | Potency (Tov-21-G)
